Results as given in PubChem BioAssay (NCI).
The panel holds about 83,000 compounds, 20% with a hit somewhere; the sample as a whole holds those more often.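 The test compound was applied at a single concentration to cells in 96-well plates for 48 hours, and percent growth was recorded.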 A number with no mark means an inactive call. Calls of active or inactive are those of the source. The calls were made as follows: active = growth percent below 10; inactive = the rest.

tested on: SF-295 CNS; experiment: NCI-60 one-dose screen, 48 h (100 = growth as untreated, 0 = no growth, -100 = all killed); conditions: 10 µM

SMILES	growth
O=C1/C(=C\c2cn(C(=O)c3ccc(Cl)cc3)c3ccccc23)c2ccccc2N1C(=O)c1ccc(Cl)cc1	102%
Cc1ccc(Nc2cc(C)nc(NCCCNc3ccnc4cc(Cl)ccc34)n2)cc1	-85.6% (active)
COc1ccc(-c2nnc(-c3c(-c4ccccc4)nc4ncccn34)o2)cc1OC	101%
Oc1[nH]c2cc(Cl)ccc2c1/C=c1/ccc2c(c1)N=C(c1cc(F)cc(F)c1)N=2	13.5%
Cc1cc(N(CCCNc2ccnc3cc(Cl)ccc23)Cc2ccc3c(c2)OCO3)nc(N2CCOCC2)n1	-9.78% (active)
COc1cc(/C=N/NC(=O)c2ccccc2Nc2ccnc(C(F)(F)F)c2)ccc1O	114%
Cc1cc(N(CCCNc2ccnc3cc(Cl)ccc23)Cc2ccc3c(c2)OCO3)nc(N2CCCCC2)n1	-67.6% (active)
Clc1ccc2c(NCCCNc3nccc(Nc4ccc(Br)cc4)n3)ccnc2c1	-84.9% (active)
Cc1cc(N(CCCNc2ccnc3cc(Cl)ccc23)Cc2cccs2)nc(Cl)n1	36%
Clc1ccc(Nc2ccnc(NCCCNc3ccnc4cc(Cl)ccc34)n2)cc1	-81.1% (active)
Cc1cc(Cl)nc(N(CCCNc2ccnc3cc(Cl)ccc23)Cc2cccs2)n1	13.1%
CCCCN(CCCC)c1cc(C(=O)CCCCCN)c2ccccc2n1	-62.3% (active)
COc1ccc(-c2nc3sccn3c2-c2nc3c([nH]2)C(=O)c2ccccc2C3=O)cc1	87.2%
CN(C)CCNC(=O)c1cccn2c(=O)c3cc4ccccc4cc3nc12	-19.7% (active)
